Measurements published in the supplement of paper PMC10849652.
About 8,800 targets were measured; listed, in parts, are those with a hit and a random draw of the rest. About 0.5% of all pairs of compound and target were hits. Values without a mark were called inactive.

How the values were obtained:
Assay in all cases: log2 fold change, soluble protein after heating vs DMSO (PISA); higher = thermal stabilisation; K562 lysate, 10 uM; active = over 0.2 and 3.5 SD of the protein, either way, in both replicates (recomputed)
nilotinib = compound: Cc1cn(-c2cc(NC(=O)c3ccc(C)c(Nc4nccc(-c5cccnc5)n4)c3)cc(C(F)(F)F)c2)cn1 [nilotinib]
In short: (§1)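 Thermal stability, expressed as log-two fold change relative to solvent controls, is given from duplicates. Crude K562 extract in PBS pH 7.4 with 1 mM MgCl2, at 1 mg/mL protein, was treated with 10 μM compound for 30 min and heated in aliquots for 3 min across 48°C-58°C. After pooling, adjustment to 0.5% NP-40 at 4°C and centrifugation at 21,000xg for 90 min, supernatant protein was measured by TMTpro 16plex LC-MS/MS with channel sums equalised.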

[1] = compound: Cc1nc(Nc2n[nH]c3c2CN(C(=O)N[C@H](CN(C)C)c2ccccc2)C3(C)C)c2sccc2n1
In short: as §1

dasatinib = compound: Cc1nc(Nc2ncc(C(=O)Nc3c(C)cccc3Cl)s2)cc(N2CCN(CCO)CC2)n1 [dasatinib]
In short: as §1

[2] = compound: Cc1ncc(-c2ccnc(Nc3ccc(S(C)(=O)=O)cc3)n2)n1C(C)C
In short: as §1

[3] = compound: Cn1cc(-c2ccc3c(c2)CCN3C(=O)Cc2cccc(C(F)(F)F)c2)c2c(N)ncnc21
In short: as §1

quisinostat = compound: Cn1cc(CNCC2CCN(c3ncc(C(=O)NO)cn3)CC2)c2ccccc21 [quisinostat]
In short: as §1

tipifarnib = compound: Cn1cncc1[C@@](N)(c1ccc(Cl)cc1)c1ccc2c(c1)c(-c1cccc(Cl)c1)cc(=O)n2C [tipifarnib]
In short: as §1

[4] = compound: NC(=O)Nc1cc(-c2cccc(F)c2)sc1C(=O)N[C@H]1CCCNC1
In short: as §1

[5] = compound: NC(=O)c1cnc(N[C@@H]2CCCC[C@@H]2N)nc1Nc1cccc(-n2nccn2)c1
In short: as §1

[6] = compound: NC1(c2ccc(-c3nc4ccn5c(=O)[nH]nc5c4cc3-c3ccccc3)cc2)CCC1
In short: as §1

[7] = compound: NCC(=O)Nc1ccc(-n2nc(C(F)(F)F)cc2-c2ccc3c(ccc4ccccc43)c2)cc1
In short: as §1

vorinostat = compound: O=C(CCCCCCC(=O)Nc1ccccc1)NO [vorinostat]
In short: as §1

silmitasertib = compound: O=C(O)c1ccc2c(c1)nc(Nc1cccc(Cl)c1)c1ccncc12 [silmitasertib]
In short: as §1

[8] = compound: O=C1NC(=O)C(c2cnc3ccccn23)=C1c1cn2c3c(cc(F)cc13)CN(C(=O)N1CCCCC1)CC2
In short: as §1

entospletinib = compound: c1cn2cc(-c3ccc4cn[nH]c4c3)nc(Nc3ccc(N4CCOCC4)cc3)c2n1 [entospletinib]
In short: as §1

Chain of UniProt Q99828 (Q99828 whole entry, looked up): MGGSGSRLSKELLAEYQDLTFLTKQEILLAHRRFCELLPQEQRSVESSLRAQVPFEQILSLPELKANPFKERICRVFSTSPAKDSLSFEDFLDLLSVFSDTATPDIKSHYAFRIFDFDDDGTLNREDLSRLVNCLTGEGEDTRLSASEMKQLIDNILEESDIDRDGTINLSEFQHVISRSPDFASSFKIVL
Chain of UniProt Q96KC8 (Q96KC8 whole entry, looked up): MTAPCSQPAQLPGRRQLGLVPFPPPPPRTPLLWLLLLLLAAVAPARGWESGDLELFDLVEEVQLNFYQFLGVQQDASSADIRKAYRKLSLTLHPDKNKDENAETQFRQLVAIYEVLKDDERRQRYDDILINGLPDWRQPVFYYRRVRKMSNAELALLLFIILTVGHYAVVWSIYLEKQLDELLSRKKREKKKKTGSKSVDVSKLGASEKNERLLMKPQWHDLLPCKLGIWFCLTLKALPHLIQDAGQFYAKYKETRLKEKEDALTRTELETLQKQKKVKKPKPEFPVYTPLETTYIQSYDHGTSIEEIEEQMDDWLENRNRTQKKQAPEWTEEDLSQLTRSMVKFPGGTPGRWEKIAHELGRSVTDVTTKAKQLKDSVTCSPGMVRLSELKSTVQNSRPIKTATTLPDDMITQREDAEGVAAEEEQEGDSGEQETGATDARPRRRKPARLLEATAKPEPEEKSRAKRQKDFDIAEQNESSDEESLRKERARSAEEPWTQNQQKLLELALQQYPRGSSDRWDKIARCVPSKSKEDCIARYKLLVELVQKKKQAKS
Chain of UniProt P31146 (P31146 whole entry, looked up): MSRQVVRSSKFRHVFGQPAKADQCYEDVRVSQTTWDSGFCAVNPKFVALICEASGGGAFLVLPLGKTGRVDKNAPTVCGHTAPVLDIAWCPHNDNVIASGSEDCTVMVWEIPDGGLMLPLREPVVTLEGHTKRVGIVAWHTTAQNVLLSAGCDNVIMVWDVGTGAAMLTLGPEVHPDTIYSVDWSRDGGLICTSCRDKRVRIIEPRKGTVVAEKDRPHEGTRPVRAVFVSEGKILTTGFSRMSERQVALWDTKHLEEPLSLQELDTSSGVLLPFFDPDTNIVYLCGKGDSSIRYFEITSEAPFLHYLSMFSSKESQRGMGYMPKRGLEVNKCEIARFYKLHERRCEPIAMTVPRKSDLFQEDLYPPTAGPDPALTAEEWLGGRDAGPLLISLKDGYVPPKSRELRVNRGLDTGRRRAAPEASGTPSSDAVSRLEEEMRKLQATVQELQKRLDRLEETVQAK
Chain of UniProt O15111 (O15111 whole entry, looked up): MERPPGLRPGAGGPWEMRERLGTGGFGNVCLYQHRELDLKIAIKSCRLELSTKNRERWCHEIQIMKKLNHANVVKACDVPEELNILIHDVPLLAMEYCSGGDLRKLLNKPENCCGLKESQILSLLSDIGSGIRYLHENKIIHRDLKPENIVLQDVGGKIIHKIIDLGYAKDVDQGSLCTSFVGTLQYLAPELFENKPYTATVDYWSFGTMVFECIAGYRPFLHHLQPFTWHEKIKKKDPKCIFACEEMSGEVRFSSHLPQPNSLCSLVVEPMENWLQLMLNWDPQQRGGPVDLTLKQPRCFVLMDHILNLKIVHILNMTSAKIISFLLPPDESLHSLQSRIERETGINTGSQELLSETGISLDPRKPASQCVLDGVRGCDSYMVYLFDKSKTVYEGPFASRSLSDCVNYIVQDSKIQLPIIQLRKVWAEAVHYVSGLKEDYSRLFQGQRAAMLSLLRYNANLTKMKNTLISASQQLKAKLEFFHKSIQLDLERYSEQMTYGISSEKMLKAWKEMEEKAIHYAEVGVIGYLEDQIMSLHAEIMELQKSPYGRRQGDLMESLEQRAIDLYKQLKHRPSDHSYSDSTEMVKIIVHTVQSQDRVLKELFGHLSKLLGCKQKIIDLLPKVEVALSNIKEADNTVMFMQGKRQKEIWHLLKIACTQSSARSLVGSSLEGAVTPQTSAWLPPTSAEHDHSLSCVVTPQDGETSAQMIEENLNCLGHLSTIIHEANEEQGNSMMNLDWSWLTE
Chain of UniProt Q13217 (Q13217 whole entry, looked up): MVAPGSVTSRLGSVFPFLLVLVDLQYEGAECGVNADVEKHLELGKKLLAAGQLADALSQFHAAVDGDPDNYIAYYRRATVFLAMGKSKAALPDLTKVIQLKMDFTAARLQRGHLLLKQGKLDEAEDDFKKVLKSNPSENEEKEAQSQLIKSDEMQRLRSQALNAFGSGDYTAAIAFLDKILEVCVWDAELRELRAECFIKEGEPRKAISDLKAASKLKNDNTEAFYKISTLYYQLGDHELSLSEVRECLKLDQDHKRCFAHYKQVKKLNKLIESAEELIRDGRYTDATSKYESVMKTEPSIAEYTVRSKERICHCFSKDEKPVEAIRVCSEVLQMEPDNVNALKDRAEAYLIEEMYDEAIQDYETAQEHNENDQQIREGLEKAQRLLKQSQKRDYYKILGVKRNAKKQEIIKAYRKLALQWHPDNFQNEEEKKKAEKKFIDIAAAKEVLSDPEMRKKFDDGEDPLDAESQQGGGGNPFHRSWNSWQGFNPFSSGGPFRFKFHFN
Chain of UniProt O96017 (O96017 whole entry, looked up): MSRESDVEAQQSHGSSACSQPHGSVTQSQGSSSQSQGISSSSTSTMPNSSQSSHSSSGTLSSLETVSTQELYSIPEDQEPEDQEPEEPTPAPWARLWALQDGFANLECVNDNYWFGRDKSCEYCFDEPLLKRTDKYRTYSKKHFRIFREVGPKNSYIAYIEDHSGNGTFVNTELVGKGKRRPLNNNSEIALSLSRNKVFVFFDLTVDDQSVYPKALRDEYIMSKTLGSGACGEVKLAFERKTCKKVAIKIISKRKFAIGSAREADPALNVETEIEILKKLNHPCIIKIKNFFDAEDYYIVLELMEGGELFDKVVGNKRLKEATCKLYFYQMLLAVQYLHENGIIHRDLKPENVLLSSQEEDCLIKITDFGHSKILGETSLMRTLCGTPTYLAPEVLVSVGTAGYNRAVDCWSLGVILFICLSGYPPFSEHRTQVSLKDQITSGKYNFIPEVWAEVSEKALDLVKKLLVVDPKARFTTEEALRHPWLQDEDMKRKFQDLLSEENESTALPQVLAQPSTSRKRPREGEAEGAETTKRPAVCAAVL
Chain of UniProt P30622 (P30622 whole entry, looked up): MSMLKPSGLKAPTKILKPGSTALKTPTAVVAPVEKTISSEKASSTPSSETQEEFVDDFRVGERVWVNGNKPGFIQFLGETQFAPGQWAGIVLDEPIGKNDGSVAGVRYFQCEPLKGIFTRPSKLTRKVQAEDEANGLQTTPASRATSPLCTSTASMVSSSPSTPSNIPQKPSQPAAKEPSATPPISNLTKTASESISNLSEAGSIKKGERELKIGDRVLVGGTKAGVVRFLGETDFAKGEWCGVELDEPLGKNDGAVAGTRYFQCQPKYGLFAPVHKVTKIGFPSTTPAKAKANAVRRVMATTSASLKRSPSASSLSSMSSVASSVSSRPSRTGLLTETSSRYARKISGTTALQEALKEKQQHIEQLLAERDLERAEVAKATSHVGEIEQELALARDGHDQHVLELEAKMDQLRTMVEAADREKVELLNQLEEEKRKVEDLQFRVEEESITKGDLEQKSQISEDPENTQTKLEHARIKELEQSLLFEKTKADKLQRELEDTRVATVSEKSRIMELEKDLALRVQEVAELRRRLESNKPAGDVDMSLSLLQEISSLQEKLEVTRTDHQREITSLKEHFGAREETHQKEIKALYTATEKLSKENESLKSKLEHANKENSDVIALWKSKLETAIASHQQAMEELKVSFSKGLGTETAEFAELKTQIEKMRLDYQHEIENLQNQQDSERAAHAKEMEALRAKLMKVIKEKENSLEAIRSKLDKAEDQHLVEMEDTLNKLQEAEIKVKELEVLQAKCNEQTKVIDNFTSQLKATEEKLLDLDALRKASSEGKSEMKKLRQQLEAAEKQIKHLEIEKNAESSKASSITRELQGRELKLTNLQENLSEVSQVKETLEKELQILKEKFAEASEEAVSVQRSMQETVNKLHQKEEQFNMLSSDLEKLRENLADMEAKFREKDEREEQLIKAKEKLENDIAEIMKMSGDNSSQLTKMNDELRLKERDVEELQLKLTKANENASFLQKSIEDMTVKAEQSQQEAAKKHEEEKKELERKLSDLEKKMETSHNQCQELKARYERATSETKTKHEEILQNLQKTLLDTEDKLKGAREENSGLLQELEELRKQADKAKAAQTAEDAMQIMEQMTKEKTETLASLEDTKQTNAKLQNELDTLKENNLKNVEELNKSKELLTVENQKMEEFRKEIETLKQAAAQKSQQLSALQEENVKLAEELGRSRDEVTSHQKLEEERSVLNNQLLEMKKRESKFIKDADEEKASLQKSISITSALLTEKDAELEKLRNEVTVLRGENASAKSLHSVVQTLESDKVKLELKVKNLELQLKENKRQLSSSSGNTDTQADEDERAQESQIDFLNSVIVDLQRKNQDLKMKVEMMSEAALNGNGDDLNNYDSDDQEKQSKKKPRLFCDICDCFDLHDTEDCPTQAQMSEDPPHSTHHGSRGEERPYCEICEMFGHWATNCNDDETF
Chain of UniProt Q9BY43 (Q9BY43 whole entry, looked up): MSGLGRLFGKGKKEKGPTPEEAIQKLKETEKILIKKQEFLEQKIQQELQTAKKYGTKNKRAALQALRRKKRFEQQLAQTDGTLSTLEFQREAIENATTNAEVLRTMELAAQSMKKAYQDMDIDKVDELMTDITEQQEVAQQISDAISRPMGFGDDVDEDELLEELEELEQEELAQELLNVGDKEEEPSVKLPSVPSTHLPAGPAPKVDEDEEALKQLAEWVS
Chain of UniProt Q9H5X1 (Q9H5X1 whole entry, looked up): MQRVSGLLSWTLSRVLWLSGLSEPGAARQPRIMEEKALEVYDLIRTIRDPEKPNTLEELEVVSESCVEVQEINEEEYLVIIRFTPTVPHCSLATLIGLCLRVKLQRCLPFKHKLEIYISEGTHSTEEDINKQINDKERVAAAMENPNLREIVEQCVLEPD
Chain of UniProt Q96MX0 (Q96MX0 whole entry, looked up): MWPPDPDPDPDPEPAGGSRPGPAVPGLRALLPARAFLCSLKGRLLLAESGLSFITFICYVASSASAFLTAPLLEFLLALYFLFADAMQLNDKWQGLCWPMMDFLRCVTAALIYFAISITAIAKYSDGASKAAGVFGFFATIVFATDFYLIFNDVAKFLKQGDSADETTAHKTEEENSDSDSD

| Target | log2 fold change (nilotinib) | log2 fold change [1] | log2 fold change (dasatinib) | log2 fold change [2] | log2 fold change [3] | log2 fold change (quisinostat) | log2 fold change (tipifarnib) | log2 fold change [4] | log2 fold change [5] | log2 fold change [6] | log2 fold change [7] | log2 fold change (vorinostat) | log2 fold change (silmitasertib) | log2 fold change [8] | log2 fold change (entospletinib) |
| --- | --- | --- | --- | --- | --- | --- | --- | --- | --- | --- | --- | --- | --- | --- | --- |
| CXXC1 isoform 2 (UniProt Q9P0U4) | 0.032 | 0.029 | -0.504 | 0.026 | -0.191 | -0.159 | -0.039 | -0.013 | -0.021 | 0.082 | -0.008 | -0.18 | 0.08 | 0.027 | -0.033 |
| DNAJC1 (UniProt Q96KC8) | -0.03 | 0 | -0.09 | -0.012 | 0.016 | 0.04 | 0.004 | 0.026 | -0.028 | 0.028 | 0.003 | 0.017 | 0.025 | -0.007 | -0.032 |
| CTPS2 (UniProt Q9NRF8) | -0.005 | 0.006 | -0.035 | -0.002 | 0.01 | 0.029 | 0.003 | 0.001 | -0.003 | 0.012 | 0.006 | 0.327 (active) | 0.007 | -0.034 | 0.019 |
| CKAP5 (UniProt Q14008) | 0 | 0.002 | -0.024 | -0.005 | 0.026 | -0.03 | -0.028 | 0.021 | 0.01 | 0.006 | -0.013 | -0.269 (active) | 0.011 | 0.002 | 0.005 |
| CIAO2A (UniProt Q9H5X1) | -0.018 | 0.033 | -0.037 | -0.074 | 0.011 | 0.011 | -0.067 | -0.004 | -0.027 | -0.038 | 0.021 | 0.368 (active) | -0.016 | -0.037 | 0.009 |
| CHEK2 (UniProt O96017) | -0.022 | 0.285 (active) | 0.04 | -0.007 | 0.05 | -0.057 | 0.023 | 0.326 (active) | 0.013 | 0.035 | -0.021 | -0.128 | 0.04 | -0.006 | -0.033 |
| DHRS11 (UniProt Q6UWP2) | 0.058 | 0.017 | -0.018 | 0.008 | 0.03 | 0.024 | 0.002 | 0.037 | 0.002 | 0 | -0.006 | -0.255 (active) | -0.014 | 0.02 | -0.011 |
| DNAJC3 (UniProt Q13217) | 0.029 | -0.019 | 0.074 | 0.008 | 0.023 | 0.11 | -0.085 | -0.055 | 0.012 | 0.005 | -0.029 | 0.064 | 0.017 | 0.033 | 0 |
| CMTM3 (UniProt Q96MX0) | 0.07 | 0.048 | 0.05 | 0.144 | 0.015 | 0.023 | -0.111 | -0.115 | -0.055 | -0.026 | 0.05 | -0.516 (active) | -0.004 | -0.03 | -0.004 |
| DGCR8 (UniProt Q8WYQ5) | -0.01 | -0.002 | -0.061 | -0.029 | -0.02 | -0.007 | 0.03 | -0.032 | -0.048 | 0.003 | -0.027 | -0.38 (active) | -0.041 | -0.054 | -0.066 |
| CNDP2 (UniProt Q96KP4) | 0.039 | -0.023 | 0.017 | 0.051 | -0.05 | -0.074 | -0.008 | 0.004 | 0.013 | -0.003 | 0.023 | 0.133 | -0.025 | -0.008 | 0.01 |
| CHUK (UniProt O15111) | -0.029 | 0.015 | -0.091 | 0.035 | 0.059 | -0.131 | -0.015 | 0.078 | -0.006 | -0.116 | -0.016 | -0.492 (active) | 0.103 | 0.054 | 0.012 |
| CHMP4A isoform 2 (UniProt Q9BY43) | -0.026 | -0.021 | 0.039 | 0 | -0.011 | -0.145 | 0.017 | -0.029 | -0.02 | -0.009 | 0.011 | 0.1 | -0.027 | -0.051 | 0.019 |
| COG4 (UniProt Q9H9E3) | -0.038 | -0.01 | -0.093 | 0.008 | 0.048 | -0.047 | 0.006 | 0.004 | 0.001 | 0.055 | 0.101 | -0.333 (active) | 0.022 | -0.022 | -0.023 |
| CYP24A1 (UniProt Q07973) | 0.036 | -0.029 | -0.049 | 0.015 | 0.008 | -0.33 | -0.018 | 0.04 | 0.068 | -0.161 | 0.187 | 0.119 | 0.019 | 0.081 | 0.002 |
| CLIP1 isoform 1 (UniProt P30622) | -0.01 | 0.01 | 0.022 | 0.013 | 0.001 | 0.008 | 0.002 | -0.004 | -0.002 | -0.002 | -0.008 | 0.092 | -0.01 | -0.01 | -0.009 |
| DHRS1 (UniProt Q96LJ7) | -0.009 | -0.043 | 0.063 | -0.064 | -0.042 | 0.012 | 0.055 | -0.001 | 0.033 | -0.026 | -0.154 | -0.561 (active) | -0.021 | -0.055 | -0.138 |
| CIB1 (UniProt Q99828) | -0.014 | -0.016 | 0.022 | 0.045 | 0.008 | 0.004 | 0.002 | -0.011 | 0.041 | 0 | -0.027 | 0.049 | -0.006 | -0.037 | -0.091 |
| CNOT6L (UniProt Q96LI5) | -0.026 | 0.016 | -0.053 | 0.001 | 0.01 | -0.054 | -0.047 | 0.055 | -0.024 | 0.003 | 0.019 | -0.032 | 0.004 | 0.017 | 0 |
| CORO1A (UniProt P31146) | 0.003 | -0.012 | -0.146 | 0.022 | 0.034 | -0.028 | 0.032 | -0.015 | -0.017 | -0.026 | 0.094 | -0.412 (active) | -0.003 | 0.025 | 0.116 |
| CLPB isoform 2 (UniProt Q9H078) | -0.011 | -0.003 | 0.076 | -0.03 | 0.018 | 0.008 | -0.004 | 0.005 | 0.031 | -0.016 | 0.075 | -0.446 (active) | 0.062 | -0.028 | 0.016 |
